Columns and labels:
Experiment in all cases: log2 ratio of Biotin-Ahx-Ub-VS probe labelling (fragment/DMSO); higher = less target engagement (more negative = stronger competition), active = hit call of the paper (q ≤ 0.05, log2 ratio ≤ -1)
Conditions in all cases: compound concentration: 200 uM; treatment time: 3 h
USP42 = target: T1, USP42 (UniProt Q9H9J4)
T1 sequence (whole entry): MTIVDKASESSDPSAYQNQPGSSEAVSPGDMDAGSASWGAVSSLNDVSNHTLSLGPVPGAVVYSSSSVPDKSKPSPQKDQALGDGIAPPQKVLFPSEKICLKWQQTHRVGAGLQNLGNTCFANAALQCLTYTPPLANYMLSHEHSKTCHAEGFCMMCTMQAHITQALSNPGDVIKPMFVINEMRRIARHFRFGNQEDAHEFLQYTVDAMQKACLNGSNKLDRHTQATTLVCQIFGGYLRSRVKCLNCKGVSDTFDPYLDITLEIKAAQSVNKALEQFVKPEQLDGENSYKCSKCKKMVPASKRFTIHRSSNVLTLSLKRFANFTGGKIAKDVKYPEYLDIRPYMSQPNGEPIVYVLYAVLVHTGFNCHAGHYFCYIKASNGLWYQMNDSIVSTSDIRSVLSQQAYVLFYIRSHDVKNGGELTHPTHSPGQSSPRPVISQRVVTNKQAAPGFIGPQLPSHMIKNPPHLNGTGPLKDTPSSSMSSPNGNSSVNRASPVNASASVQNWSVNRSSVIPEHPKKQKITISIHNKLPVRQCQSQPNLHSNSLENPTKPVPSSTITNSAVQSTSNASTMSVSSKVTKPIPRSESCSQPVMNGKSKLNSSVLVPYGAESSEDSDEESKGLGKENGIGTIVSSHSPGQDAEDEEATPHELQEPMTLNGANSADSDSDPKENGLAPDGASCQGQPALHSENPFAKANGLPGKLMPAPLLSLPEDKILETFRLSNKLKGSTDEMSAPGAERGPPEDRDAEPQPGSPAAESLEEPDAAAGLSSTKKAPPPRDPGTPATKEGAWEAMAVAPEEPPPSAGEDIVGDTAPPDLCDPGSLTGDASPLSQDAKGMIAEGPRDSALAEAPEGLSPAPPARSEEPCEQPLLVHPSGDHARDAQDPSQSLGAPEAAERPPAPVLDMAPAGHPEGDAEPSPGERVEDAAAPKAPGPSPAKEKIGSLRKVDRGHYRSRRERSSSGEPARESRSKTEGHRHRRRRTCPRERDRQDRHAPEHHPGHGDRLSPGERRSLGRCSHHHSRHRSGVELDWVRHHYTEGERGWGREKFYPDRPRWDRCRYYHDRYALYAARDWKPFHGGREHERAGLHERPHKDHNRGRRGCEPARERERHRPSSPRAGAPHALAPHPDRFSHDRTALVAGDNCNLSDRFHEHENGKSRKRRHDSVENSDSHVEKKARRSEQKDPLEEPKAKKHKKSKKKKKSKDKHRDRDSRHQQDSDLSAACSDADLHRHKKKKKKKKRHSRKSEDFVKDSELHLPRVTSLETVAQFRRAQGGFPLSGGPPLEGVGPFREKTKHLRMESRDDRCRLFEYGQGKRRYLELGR
Outline: (§1)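 Labelling with Biotin-Ahx-Ub-VS (0.5 µM final, 1 h) followed a 3 h triplicate treatment of HEK293T lysate (495 µg per sample, Tris/CHAPS/IGEPAL buffer with protease inhibitors) with fragment at 200 µM or vehicle. Labelled DUBs were NeutrAvidin-enriched, digested with LysC and trypsin, and run by diaPASEF LC-MS/MS. The values, average log2 fragment/vehicle ratios by unpaired t-test, come from global-median-normalised Spectronaut label-free quantities. Proteins with ≥2 unique peptides were used.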

USP46 = USP46 (UniProt P62068)
Chain of USP46 (P62068 whole entry): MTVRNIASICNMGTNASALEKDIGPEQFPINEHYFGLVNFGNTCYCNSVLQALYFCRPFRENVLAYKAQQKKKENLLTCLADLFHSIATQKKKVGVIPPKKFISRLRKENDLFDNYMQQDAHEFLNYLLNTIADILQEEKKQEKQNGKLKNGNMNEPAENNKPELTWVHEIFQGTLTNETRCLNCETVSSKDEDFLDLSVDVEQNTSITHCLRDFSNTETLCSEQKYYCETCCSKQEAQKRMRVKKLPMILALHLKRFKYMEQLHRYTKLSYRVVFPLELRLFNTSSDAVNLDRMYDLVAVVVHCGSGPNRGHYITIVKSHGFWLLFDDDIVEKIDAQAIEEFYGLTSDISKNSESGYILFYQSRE
Outline: as §1

USP47 = target: T2, USP47 (UniProt Q96K76)
T2 sequence (whole entry): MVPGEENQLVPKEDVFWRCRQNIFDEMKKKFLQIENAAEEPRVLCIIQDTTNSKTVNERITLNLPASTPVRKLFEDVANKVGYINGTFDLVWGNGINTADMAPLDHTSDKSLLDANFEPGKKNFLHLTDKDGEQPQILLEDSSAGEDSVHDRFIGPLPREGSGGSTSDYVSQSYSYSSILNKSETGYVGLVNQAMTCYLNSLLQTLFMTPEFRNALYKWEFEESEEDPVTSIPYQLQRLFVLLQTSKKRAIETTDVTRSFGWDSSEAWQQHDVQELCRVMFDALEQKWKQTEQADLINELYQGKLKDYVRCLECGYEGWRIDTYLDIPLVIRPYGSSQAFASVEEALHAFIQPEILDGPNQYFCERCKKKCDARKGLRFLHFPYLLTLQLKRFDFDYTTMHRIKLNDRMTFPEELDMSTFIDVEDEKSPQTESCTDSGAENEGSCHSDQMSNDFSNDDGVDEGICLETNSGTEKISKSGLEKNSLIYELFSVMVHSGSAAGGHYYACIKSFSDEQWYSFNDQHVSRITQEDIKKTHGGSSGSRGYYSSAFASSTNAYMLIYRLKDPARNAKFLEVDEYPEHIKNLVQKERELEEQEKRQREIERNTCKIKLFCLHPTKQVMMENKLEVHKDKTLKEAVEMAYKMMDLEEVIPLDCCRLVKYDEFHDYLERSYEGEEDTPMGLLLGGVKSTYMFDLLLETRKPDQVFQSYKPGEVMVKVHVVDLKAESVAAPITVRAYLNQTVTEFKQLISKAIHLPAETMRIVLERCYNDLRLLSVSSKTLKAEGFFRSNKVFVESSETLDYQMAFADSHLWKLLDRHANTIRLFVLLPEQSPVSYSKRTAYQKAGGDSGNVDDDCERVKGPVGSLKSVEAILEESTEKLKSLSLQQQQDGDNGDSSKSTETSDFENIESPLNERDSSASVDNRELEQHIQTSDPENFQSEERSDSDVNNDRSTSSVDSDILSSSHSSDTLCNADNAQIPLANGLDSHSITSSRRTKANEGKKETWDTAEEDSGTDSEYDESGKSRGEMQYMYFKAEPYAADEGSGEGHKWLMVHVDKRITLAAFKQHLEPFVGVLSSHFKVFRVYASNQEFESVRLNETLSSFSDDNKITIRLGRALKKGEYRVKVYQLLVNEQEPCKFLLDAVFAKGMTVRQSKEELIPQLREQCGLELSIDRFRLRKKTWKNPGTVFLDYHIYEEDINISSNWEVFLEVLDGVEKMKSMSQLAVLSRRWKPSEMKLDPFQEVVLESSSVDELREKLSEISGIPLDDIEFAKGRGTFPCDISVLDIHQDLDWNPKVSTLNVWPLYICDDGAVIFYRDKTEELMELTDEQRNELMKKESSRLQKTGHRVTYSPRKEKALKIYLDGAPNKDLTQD
Outline: as §1

USP48 = target: T3, USP48 (UniProt Q86UV5)
T3 sequence (whole entry): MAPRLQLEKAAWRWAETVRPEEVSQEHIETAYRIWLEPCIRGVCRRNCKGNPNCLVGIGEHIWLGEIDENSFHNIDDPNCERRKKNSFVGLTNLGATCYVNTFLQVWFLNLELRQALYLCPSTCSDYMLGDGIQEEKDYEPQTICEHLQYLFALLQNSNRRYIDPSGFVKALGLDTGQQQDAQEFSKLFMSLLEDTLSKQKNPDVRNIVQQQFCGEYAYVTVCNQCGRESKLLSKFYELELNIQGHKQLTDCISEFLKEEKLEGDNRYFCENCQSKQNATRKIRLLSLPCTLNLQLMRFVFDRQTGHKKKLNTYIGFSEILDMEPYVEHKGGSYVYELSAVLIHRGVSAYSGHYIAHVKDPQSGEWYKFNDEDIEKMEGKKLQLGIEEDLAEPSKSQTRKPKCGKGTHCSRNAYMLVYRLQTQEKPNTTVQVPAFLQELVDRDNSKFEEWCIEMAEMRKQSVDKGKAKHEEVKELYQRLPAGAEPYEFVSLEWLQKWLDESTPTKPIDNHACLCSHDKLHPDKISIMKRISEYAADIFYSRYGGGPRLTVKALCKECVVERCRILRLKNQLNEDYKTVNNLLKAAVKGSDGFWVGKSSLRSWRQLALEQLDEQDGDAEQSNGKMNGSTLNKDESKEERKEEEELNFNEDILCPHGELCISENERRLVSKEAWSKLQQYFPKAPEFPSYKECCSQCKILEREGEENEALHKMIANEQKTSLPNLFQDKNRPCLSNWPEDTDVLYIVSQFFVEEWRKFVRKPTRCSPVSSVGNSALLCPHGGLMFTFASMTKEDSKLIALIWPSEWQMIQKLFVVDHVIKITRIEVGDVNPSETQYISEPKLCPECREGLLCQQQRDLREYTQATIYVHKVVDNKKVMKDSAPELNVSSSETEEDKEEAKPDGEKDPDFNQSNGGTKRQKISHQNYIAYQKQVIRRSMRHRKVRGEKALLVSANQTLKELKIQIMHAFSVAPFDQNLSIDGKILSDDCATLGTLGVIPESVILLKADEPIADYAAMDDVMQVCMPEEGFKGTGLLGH
Outline: as §1

USP5 = target: T4, USP5 (UniProt P45974)
T4 sequence (whole entry): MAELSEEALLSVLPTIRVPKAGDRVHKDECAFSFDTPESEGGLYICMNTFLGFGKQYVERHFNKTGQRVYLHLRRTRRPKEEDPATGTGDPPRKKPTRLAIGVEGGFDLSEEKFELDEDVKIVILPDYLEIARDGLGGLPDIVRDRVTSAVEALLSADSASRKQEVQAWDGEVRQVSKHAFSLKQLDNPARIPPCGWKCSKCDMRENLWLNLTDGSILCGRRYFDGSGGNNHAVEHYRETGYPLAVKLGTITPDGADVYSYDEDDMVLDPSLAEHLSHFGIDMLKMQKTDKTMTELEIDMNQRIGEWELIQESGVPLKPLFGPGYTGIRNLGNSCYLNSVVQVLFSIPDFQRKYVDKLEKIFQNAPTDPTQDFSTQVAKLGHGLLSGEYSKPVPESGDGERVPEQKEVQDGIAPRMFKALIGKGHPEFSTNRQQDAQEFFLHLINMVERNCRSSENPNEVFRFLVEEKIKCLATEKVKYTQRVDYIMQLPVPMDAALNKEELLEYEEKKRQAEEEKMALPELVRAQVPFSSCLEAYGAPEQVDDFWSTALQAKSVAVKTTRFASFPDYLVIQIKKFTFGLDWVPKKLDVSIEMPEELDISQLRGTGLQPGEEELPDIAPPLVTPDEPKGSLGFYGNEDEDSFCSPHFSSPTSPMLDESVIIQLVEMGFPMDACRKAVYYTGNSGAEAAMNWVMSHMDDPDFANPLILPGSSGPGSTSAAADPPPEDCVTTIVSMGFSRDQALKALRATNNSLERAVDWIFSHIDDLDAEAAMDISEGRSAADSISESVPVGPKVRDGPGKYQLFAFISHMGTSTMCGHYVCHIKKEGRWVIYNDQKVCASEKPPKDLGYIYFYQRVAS
Outline: as §1

USP54 = USP54 (UniProt Q70EL1)
Chain of USP54 (Q70EL1 whole entry): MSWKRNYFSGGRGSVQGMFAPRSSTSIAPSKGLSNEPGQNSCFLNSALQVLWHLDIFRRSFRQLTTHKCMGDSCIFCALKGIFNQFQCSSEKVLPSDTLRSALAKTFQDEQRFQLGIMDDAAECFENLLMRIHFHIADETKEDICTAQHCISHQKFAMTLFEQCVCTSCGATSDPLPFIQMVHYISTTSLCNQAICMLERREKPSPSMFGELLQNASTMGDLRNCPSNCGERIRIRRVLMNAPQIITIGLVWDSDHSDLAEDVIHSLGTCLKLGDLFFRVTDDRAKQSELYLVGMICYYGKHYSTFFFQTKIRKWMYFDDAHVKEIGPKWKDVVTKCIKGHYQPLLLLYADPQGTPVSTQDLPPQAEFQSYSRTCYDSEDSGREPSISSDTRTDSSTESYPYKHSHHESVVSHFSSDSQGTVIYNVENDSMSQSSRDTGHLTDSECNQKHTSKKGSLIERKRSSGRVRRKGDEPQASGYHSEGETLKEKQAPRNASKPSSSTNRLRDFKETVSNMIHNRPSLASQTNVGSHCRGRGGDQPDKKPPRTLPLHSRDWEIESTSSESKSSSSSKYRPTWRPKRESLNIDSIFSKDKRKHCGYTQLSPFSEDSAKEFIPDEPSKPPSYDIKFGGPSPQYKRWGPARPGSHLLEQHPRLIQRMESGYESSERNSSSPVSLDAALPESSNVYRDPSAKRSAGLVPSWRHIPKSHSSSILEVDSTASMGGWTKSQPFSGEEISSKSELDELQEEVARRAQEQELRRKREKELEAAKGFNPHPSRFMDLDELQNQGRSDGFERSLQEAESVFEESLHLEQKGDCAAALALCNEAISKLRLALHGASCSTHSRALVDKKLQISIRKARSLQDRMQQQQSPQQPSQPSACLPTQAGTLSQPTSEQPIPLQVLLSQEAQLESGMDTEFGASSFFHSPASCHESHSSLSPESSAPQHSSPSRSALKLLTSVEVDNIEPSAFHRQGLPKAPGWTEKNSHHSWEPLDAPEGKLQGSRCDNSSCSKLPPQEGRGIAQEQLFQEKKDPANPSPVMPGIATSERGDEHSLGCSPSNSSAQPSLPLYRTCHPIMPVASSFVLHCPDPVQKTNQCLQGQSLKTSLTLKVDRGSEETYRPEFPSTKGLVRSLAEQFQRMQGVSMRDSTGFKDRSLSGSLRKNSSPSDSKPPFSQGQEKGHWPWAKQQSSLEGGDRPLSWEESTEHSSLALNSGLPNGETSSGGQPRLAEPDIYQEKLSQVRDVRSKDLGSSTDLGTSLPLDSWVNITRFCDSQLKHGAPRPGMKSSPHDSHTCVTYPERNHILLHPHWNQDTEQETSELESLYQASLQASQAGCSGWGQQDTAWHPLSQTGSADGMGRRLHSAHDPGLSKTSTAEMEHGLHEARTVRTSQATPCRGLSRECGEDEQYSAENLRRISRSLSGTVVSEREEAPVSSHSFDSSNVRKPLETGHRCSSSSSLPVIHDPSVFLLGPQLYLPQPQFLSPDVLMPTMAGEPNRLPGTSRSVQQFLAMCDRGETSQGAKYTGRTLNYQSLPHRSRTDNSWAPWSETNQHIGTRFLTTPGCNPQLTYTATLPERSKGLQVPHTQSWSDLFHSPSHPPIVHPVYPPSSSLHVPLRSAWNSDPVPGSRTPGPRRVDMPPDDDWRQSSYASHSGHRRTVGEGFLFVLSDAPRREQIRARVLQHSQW
Outline: as §1

USP7 = USP7 (UniProt Q93009)
Outline: as §1

USP8 = target: T5, USP8 (UniProt P40818)
T5 sequence (whole entry): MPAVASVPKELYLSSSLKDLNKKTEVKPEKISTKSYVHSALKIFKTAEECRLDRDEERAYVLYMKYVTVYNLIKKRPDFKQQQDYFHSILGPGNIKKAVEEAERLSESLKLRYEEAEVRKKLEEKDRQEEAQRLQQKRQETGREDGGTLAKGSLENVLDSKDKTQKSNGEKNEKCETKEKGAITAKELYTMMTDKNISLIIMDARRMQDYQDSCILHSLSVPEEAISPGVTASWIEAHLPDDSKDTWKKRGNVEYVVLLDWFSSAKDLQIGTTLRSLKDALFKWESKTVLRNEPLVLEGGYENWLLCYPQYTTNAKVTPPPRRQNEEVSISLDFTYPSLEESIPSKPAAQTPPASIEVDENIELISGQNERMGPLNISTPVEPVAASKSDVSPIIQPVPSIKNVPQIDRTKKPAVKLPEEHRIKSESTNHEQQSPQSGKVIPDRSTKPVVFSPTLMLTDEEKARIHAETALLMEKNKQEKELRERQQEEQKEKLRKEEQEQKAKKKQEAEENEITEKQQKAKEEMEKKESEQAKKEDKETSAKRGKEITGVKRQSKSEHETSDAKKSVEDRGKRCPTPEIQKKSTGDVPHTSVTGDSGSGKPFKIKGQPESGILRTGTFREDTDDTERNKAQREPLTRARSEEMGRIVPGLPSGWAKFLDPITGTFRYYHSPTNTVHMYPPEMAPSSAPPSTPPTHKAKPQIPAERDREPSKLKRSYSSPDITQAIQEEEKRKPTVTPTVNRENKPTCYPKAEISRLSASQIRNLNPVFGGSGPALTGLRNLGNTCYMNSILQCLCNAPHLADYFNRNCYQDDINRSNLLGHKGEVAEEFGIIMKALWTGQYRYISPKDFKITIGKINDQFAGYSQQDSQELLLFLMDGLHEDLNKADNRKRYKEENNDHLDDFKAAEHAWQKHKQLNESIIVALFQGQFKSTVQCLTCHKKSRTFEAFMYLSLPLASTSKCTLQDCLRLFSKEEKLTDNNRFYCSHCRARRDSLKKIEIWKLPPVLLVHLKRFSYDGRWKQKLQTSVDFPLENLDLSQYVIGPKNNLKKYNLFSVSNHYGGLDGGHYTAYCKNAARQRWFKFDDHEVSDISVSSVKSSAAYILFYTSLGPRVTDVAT
Outline: as §1

USP9X = USP9X (UniProt Q93008)
Chain of USP9X (Q93008 whole entry): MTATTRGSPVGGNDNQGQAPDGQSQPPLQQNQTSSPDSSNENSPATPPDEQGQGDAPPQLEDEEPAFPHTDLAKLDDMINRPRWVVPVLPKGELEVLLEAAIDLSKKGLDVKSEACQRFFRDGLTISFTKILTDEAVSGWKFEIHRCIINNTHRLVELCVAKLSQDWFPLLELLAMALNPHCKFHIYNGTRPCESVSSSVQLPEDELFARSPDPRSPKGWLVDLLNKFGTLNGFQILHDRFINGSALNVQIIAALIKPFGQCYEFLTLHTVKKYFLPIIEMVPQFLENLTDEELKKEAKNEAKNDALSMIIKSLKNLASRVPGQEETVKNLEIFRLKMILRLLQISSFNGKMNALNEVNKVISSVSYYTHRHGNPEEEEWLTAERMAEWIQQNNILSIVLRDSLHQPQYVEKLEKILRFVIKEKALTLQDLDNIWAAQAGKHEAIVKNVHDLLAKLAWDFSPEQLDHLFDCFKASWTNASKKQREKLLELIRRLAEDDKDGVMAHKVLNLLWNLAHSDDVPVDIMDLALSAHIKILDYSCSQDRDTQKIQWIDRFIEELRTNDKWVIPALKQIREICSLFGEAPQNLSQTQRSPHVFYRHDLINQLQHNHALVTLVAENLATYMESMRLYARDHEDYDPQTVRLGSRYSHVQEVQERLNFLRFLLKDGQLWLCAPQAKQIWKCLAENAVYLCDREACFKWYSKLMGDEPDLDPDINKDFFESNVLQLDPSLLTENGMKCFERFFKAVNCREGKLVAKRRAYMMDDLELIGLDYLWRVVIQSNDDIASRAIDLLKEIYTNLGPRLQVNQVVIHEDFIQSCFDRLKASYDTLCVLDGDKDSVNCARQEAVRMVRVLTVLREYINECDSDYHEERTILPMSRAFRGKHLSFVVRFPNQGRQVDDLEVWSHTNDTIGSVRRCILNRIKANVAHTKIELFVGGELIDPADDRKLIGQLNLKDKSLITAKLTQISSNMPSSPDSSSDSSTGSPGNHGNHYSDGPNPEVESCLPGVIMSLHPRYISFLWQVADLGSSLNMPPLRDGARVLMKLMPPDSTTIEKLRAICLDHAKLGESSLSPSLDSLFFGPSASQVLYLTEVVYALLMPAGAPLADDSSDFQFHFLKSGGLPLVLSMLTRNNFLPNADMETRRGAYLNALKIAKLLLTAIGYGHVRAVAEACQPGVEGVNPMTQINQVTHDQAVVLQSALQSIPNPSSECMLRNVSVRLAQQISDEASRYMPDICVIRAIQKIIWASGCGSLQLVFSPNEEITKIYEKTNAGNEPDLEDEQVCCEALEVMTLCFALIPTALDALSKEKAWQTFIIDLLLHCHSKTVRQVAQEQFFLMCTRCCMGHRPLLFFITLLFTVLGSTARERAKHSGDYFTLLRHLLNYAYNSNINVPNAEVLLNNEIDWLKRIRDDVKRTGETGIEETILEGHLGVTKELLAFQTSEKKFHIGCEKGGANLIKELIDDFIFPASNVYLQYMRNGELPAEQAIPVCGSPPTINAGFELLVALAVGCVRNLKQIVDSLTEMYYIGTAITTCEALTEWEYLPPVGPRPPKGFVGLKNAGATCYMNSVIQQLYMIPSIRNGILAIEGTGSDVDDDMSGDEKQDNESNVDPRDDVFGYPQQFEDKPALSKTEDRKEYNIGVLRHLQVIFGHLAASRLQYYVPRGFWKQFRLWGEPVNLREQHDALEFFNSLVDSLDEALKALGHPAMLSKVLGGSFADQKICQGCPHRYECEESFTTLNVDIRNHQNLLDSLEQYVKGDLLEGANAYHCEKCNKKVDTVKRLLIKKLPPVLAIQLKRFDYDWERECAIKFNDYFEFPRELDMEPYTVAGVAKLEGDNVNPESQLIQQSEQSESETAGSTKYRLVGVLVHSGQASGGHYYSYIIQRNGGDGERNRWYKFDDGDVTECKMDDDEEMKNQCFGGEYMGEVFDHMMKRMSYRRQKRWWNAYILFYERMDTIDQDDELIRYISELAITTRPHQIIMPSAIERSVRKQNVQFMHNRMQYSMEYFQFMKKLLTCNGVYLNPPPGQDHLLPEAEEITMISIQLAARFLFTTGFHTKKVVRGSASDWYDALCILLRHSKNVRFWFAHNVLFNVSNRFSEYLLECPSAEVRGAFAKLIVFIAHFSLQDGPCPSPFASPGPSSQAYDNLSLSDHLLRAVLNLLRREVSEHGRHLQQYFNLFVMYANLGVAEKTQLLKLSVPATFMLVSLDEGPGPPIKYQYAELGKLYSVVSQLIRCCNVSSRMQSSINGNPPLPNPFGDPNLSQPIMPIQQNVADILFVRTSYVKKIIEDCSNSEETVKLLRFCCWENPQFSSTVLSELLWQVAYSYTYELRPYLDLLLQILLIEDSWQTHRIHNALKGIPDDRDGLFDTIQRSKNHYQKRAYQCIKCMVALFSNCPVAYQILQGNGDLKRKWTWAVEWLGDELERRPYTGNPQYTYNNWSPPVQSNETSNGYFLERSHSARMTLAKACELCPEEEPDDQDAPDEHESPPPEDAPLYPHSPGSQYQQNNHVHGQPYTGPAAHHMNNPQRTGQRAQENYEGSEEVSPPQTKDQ
Outline: as §1

UniProt O00487 = target: UniProt O00487
Chain of UniProt O00487 (O00487 whole entry): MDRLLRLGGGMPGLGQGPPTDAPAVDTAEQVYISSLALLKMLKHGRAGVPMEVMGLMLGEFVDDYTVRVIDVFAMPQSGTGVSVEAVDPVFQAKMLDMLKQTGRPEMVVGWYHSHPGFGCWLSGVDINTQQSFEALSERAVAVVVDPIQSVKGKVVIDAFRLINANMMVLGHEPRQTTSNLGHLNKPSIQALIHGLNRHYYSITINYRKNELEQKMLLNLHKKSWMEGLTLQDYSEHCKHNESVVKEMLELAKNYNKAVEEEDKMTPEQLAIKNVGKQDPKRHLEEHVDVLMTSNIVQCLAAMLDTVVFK
Outline: as §1

Measured: log2 ratio of Biotin-Ahx-Ub-VS probe labelling

Cl.O=C(CCl)NCCN1CCc2ccccc21
inactive: USP42 -0.219 | USP46 -0.521 | USP47 0.103 | USP48 -0.343 | USP5 -0.362 | USP54 0.277 | USP7 -0.711 | USP8 -0.959 | USP9X -0.798 | UniProt O00487 -0.255
